Screen size: about 4,100 compounds; about 1,600 (39%) were called active. Inconclusive results (about 25%) are left out. The list shows a part of the results. A number with no mark means an inactive call. Calls follow the shape of the dose curve; as a rule, active = well fitted inhibition curve with a large enough effect; inconclusive = small, poorly fitted or top-dose-only effect; inactive = no such curve, though single readings can be large or run the other way.
assay: qHTS Validation assay for Inhibitors of Plasmodium falciparum Dd2 growth in vitro; also: nearly all actives have a fitted effect of over 70% in size; settings: P. falciparum Dd2 in RBCs, SYBR Green growth, 72 h; series mostly up to 28.7 µM; activity change, negative = inhibition: at the top concentration
How it was run: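 P. falciparum Dd2-infected red blood cells (2.5% hematocrit, 0.3% parasitemia) grown 72 h at 37 °C under 5% O2 with compounds in a titration, 29 uM to 0.5 nM final. Growth read as SYBR Green-1 fluorescence after ~16 h lysis; artesunate 300 nM as positive control.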
% is scaled to controls: 0 for no effect and ±100 for the full control effect; potency is read from the fitted curve at half-maximal effect.

SMILES	Potency	activity change, negative = inhibition
CC(C)COc1ccc(C(=O)N/C(=C\c2cccc([N+](=O)[O-])c2)C(=O)OC(C)C)cc1	531 nM (active)	
O=C(CCCCn1c(=O)c2ccccc2n(CC(=O)Nc2ccccc2)c1=O)NCc1ccccc1Cl		33.3%
CN1CCN(c2cc(=O)c3ccnc(-c4cn[nH]c4)c3o2)CC1		14.8% [at 43.1 µM]
CCCC(c1nnnn1CCC(C)C)N1CCC(C(N)=O)CC1 (stereo unspecified)		12.3%
Cc1cc(Nc2sc(C(=O)c3ccc(F)cc3)c(N)c2C(=O)Nc2ccc(F)cc2)ccc1Cl	750 nM (active)	
Cc1cn2nc(C(=O)NCc3ccccn3)cc2c(=O)[nH]1		6.06%
Fc1ccc(CN2CC[C@H](c3nc4ccc(C(F)(F)F)cc4[nH]3)C2)cc1F		-9.52% [at 43.1 µM]
COC(=O)c1c(NC(=O)/C(C#N)=C/c2ccccc2)sc2c1C(C(=O)OC)CC2 (stereo unspecified)		-16.9%
CC(C)n1nc(OC(C)(C)C(=O)NCCc2cccnc2)c2cc(CN3CCOCC3)ccc21		-3.54%
COc1ccccc1NC(=O)N1CC(=O)Nc2sc3c(c2C1c1ccccc1)CCCC3 (stereo unspecified)	15000 nM (active)	
Cc1ccc(S(=O)(=O)c2nc(S(=O)(=O)c3ccccc3)sc2NCCCOC(C)C)cc1	596 nM (active)	
CCN1CCCC(c2nc3ccc(F)cc3c(=O)[nH]2)C1 (stereo unspecified)		-2.32% [at 43.1 µM]
O=C(Nc1ccccc1)N[C@H]1[C@H](O)[C@@H](Oc2ccccc2)[C@@H]2OC[C@H]1O2		-7.12% [at 43.1 µM]
CC(C)CNC(=O)CN1CN(c2ccccc2)C2(CCN(C(=O)NC3CCCCC3)CC2)C1=O	15000 nM (active)	
O=C(NCc1ccco1)c1ccc2c(c1)N(Cc1c(F)cccc1Cl)C(=O)c1ccccc1S2	13300 nM (active)	
COc1ccc2c(c1OC)C(=O)OC2CC(=O)c1ccc(O)cc1 (stereo unspecified)		14.8%
COc1ccc(-c2cnc3[nH]cc(CC(=O)NCc4cccnc4)c3c2)cn1	6850 nM (active)	
OC(COc1ccccc1CNCCc1ccccc1)CN1CCSCC1 (stereo unspecified)	2110 nM (active)	
CCN(CC)CCN1C(=O)c2ccccc2NC1c1ccc(Br)cc1 (stereo unspecified)	1500 nM (active)	
CCOC(=O)c1cccc(NC(=O)CSc2cc(=O)n(C)c3ccccc23)c1		9.12%
Cc1cc(C)cc(N(CC(=O)NCc2ccc3c(c2)OCO3)C(=O)CCC(=O)Nc2ccccn2)c1	4220 nM (active)	

SMILES	Potency	activity change, negative = inhibition
CCOC(=O)c1c(CN(C)C)oc2cc(CN(C)C)c(O)c(CSc3ccccc3)c12	596 nM (active)	
CCN(CC)CCN1C(=O)c2ccccc2NC1c1ccc(C)cc1 (stereo unspecified)	2990 nM (active)	
CC1(C)C(=O)N(Cc2ccccc2)[C@H]2CN(CC3CCOCC3)C[C@@H]2[S+]1(=O)[O-]		7.69% [at 43.1 µM]
N=c1c2c3c(sc2ncn1Nc1ccccc1)CCC3	3350 nM (active)	
CCOC(=O)Cn1c2c(c(=N)c3c1CCC3)CCCC2		-23.5%
CCC(=O)N1c2ccccc2CC1C(=O)NCc1ccccc1C (stereo unspecified)		-8.52%
COc1cc(SC)ccc1C(=O)N[C@H]1CCN2C(=O)N(c3ccc(Cl)cc3)C(=O)[C@@H]2C1		-1.61%
O=C(CN1CCN(S(=O)(=O)c2cccs2)CC1)NCC1CCCCC1		7.52%
Cc1csc(Nc2ccc3c(n2)CN(Cc2ccccc2C)C(=O)CO3)n1	19300 nM (active)	
CCCCn1c(N)c(N(CC(C)C)C(=O)c2cc(-c3ccc(OC)c(OC)c3)nc3ccccc23)c(=O)[nH]c1=O	11900 nM (active)	
Cc1ccc2nc(-c3ccccc3O)c(Nc3ccccc3C)n2c1	2370 nM (active)	
Cc1ccc(CN2COc3cc(C)c4c(oc(=O)c5ccccc54)c3C2)cc1	1330 nM (active)	
CC(C)(C)CC(=O)Nc1ccc(S(=O)(=O)N2CCCC2)cc1		23.1%
Cc1cc(Nc2cccc(F)c2)nc(NCc2ccccc2)n1	8410 nM (active)	
CC(=O)N1C[C@@H]2CCCN3CCC[C@@H]([C@H]23)[C@H]1CCCC(=O)Nc1ccccc1		-1.67%
COc1ccc(CN2CCC(CO)(CCCc3ccccc3)CC2)c(Cl)c1OC	8410 nM (active)	
O=C(Cc1cccs1)NC1CCN(c2cc(C(F)(F)F)ncn2)CC1		10%
O=C(Cc1ccc(NC(=O)N2CCSc3ncccc32)cc1)NCCc1ccccc1		47.8%
Cc1ccc(C)c(-c2[nH]ncc2CN2CCCC(CO)(CCc3ccccc3)C2)c1 (stereo unspecified)		-24.8%
O=C(c1ccc2ncccc2c1)N1CCc2c(nc3cc[nH]n3c2=O)C1		8.27%
Nc1nc(N)c2c(ccc3nccc32)[nH]1		7.51%

SMILES	Potency	activity change, negative = inhibition
CCOc1ccc(-c2cc3c(=O)n(CCNC(=O)c4ccc(C#N)cc4)ccn3n2)cc1		-7.04%
COc1ccc(Nc2cc(C)nc(NCc3ccccc3)n2)cc1	13300 nM (active)	
Cc1cc(=O)n(C(C)C(=O)NCc2ccccc2Cl)c2c1c(C)nn2-c1ccccc1 (stereo unspecified)		27.8%
CN1CCN(C(=O)c2ccc3c(c2)N(Cc2c(F)cccc2Cl)C(=O)c2ccccc2S3)CC1	59.6 nM (active)	
CCOC(=O)c1cccc(NC(=O)C2=C(C)C(=O)OC23CCCCC3)c1		1.2%
O=C1CC(c2ccccc2)N(S(=O)(=O)c2cccc(F)c2)CCCCCN1 (stereo unspecified)		-1.58%
Cc1cc(Nc2ccccc2)nc2cc(O)ccc12	422 nM (active)	
COc1ccc(CN2CCC3(CC2)CC(O)CCO3)c(OC)c1 (stereo unspecified)		-4%
O=C(OCc1ccccc1)N1CCC2(CC1)C(=NC1CCCCC1)NC(=O)N2c1cccnc1		2.65%
COc1ccc(N(CC(=O)NCc2ccncc2)S(=O)(=O)c2ccc(C)c([N+](=O)[O-])c2)cc1		24.8%
Cc1ccc(/C=N/Nc2cc(C)nc(NCc3ccccc3)n2)cc1	5310 nM (active)	
Cc1cc(Nc2ccc(Cl)cc2)nc(NCc2ccccc2)n1	422 nM (active)	
COC1C(=O)N(c2cccc(F)c2)C12CCN(C(=O)c1cc3ccccc3[nH]1)CC2 (stereo unspecified)		-71.7%
Cc1cc(N(C)Cc2ccccc2)nc2cc(O)ccc12	2370 nM (active)	
COC(=O)c1ccc(NC(=O)Nc2cccc(F)c2)cc1		-29.7%
CCCS(=O)(=O)c1nc(S(=O)(=O)c2ccc(C)cc2)c(NCCCOC(C)C)s1	2110 nM (active)	
CCOc1ccccc1NC(=O)Cn1c(-c2ccc(Cl)cc2)noc1=O	5960 nM (active)	
COCc1nc(-c2ccc(OC3CN(S(=O)(=O)c4ccccc4C)C3)cc2)no1		-1.15%
Cc1noc(-c2cn(C3CCN(C(=O)Cc4ccc(OC(F)(F)F)cc4)CC3)nn2)n1		-9.53%

— PubChem BioAssay AID1347416 (National Center for Advancing Translational Sciences (NCATS), 2020)
